Assay outcomes (PubChem)
BoNT-F LC inh – inhibitors of Botulinum neurotoxin F light chain protease | inhibition, % at 10 µM | 360,000 compounds, 0.22% hits | Multiplex microsphere protease cleavage assay, flow cytometry; in the data active means inhibition above about 35%, passing the limit was not always enough; inconclusive means no clear call, values can overlap the other calls; further: plate controls were buffer without enzyme for full effect and enzyme alone for no effect
Bead autofluor – compound fluorescence in toxin protease inhibitor counterscreen | 360,000 compounds, 3.1% hits | AID 624483 | fluorescence intensity (test concentration not listed) | compound autofluorescence counterscreen, microsphere flow cytometry; active compounds read high; in the data active means fluorescence intensity above about 16000; inconclusive means no clear call, values can overlap the other calls
BoNT A protease – BoNT A light chain protease inhibition | AID 588499 | 360,000 compounds, 0.17% hits | multiplex microsphere protease substrate cleavage, flow cytometry | inhibition, % at 10 µM; further: plate controls were buffer without enzyme for full effect and enzyme alone for no effect
Anthrax LF inh2 – inhibitors of Bacillus anthracis lethal factor protease; P15917; multiplex microsphere protease cleavage assay, LF; inhibition, % at 10 µM; 360,000 compounds, 0.12% hits; AID 588501; further: plate controls were buffer without enzyme for full effect and enzyme alone for no effect
Target sequence (P15917 whole entry, looked up): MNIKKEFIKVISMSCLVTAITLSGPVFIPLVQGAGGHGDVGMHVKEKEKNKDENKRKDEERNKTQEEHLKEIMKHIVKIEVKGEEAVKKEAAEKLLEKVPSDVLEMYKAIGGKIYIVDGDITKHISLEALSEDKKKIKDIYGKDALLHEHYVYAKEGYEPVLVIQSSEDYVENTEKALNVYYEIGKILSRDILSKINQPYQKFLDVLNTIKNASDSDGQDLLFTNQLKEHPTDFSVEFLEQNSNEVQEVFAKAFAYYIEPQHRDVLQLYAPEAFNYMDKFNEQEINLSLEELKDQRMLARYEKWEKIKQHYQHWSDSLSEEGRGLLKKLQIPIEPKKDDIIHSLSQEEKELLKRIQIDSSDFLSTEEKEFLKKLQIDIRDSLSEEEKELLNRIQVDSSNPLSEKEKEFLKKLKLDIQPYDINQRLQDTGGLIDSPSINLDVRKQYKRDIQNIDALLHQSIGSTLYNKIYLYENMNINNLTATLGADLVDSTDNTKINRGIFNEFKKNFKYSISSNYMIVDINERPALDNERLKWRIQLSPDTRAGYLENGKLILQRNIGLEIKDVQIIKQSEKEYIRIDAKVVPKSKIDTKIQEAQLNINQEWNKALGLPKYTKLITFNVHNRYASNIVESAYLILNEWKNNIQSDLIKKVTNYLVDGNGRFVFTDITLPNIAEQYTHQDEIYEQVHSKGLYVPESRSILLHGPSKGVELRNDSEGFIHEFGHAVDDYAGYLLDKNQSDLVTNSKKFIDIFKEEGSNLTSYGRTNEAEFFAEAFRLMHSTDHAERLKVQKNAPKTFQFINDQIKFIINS
PriA SSB inh – K. pneumoniae PriA-SSBct interaction inhibition | 430,000 compounds, 0.6% hits | inhibition, % at 33 µM | AlphaScreen SSBct-PriA binding, biotinylated peptide; in the data active means inhibition mostly above about 37%, no sharp cut-off; inactive means mostly below about 20%;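 further: plate controls were negative control peptide for no effect and reference peptide for full effect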
BoNTA LC inh 1 – blocks botulinum neurotoxin A light chain protease | shares compounds with BoNT-F LC inh | inhibition, % at 10 µM | multiplex microsphere protease assay, flow cytometry | 720 compounds, 3% hits; in the data active means inhibition above about 32%
BoNT-F LC CP1 – blocks botulinum neurotoxin F light chain protease | shares compounds with BoNT-F LC inh | inhibition, % at 10 µM | multiplex microsphere protease cleavage assay, flow cytometry | 720 tested, under 10 active; call rule not given here
Anthrax LF CP1 – Bacillus anthracis lethal factor protease inhibition | shares compounds with BoNT-F LC inh | multiplex microsphere protease cleavage assay, LF | inhibition, % at 10 µM | 720 tested, under 10 active | AID 602142; call rule not given here
* = called active by the depositor; ? = inconclusive; nt = no result shown; + = active, no number. Shown are actives, neighbours in structure and some others; about 3.1% of the full set was active somewhere. Unless noted, no stated cut-off is given here; in the data, active means inhibition above about 30%; inconclusive means no clear call, values can overlap the other calls; inactive means below that.

SMILES	BoNT-F LC inh	Bead autofluor	BoNT A protease	Anthrax LF inh2	PriA SSB inh	others
O=C(COc1ccc(Cl)cc1Cl)Nc1ccc(S(=O)(=O)N2CCOCC2)cc1	nt	nt	nt	nt	60*
COc1ccccc1N1C(=O)CC(N2CCN(c3ccc(F)cc3)CC2)C1=O (stereo not given)	40*	3063	-2	19	2	BoNTA LC inh 1=0;BoNT-F LC CP1=-4;Anthrax LF CP1=2
Cc1nn(CC(=O)NCCc2cccs2)c(=O)c2cc3ccccc3n12	3	5756	38*	34*	6	BoNTA LC inh 1=-2;BoNT-F LC CP1=-2;Anthrax LF CP1=-7
O=C(Cn1nc2c(c1NC(=O)c1cc3ccccc3o1)CSC2)NCCc1ccccc1	nt	nt	nt	nt	-6
Cc1cc2c(sc3c(C)ccc(C)c32)c(C)n1	?	3844	-2	29	-11	BoNTA LC inh 1=-1;BoNT-F LC CP1=-2;Anthrax LF CP1=-3
O=C(NCc1ccccn1)C(=O)NCc1cccs1	nt	nt	nt	nt	-8
CCOC(=O)Cc1nnc(NC(=O)c2ccccc2OCC)s1	-2	2931	0	-2	-37
O=C(Nc1ccccc1C(=O)Nc1nncs1)c1ccccc1	40*	3230	-1	7	-4	BoNTA LC inh 1=0;BoNT-F LC CP1=-5;Anthrax LF CP1=2
CCOc1ccc(C(=O)Nc2sc3c(c2C(=O)OC)CCN(C(C)C)C3)cc1	nt	nt	nt	nt	-13
CC(C)=CC1C(C(=O)NCCOc2ccccc2)C1(C)C (stereo not given)	35*	3785	1	-6	-33	BoNTA LC inh 1=0;BoNT-F LC CP1=-6;Anthrax LF CP1=-1
COc1ccc(C(=O)NN=C2SCC(=O)N2Cc2ccc3c(c2)OCO3)cc1OC	nt	nt	nt	nt	6
CCC(=O)OCC(=O)Nc1ccc(OC)cc1[N+](=O)[O-]	-6	2652	-2	-2	-9
Cc1cccc(Cn2cnc3c(nnn3Cc3ccc(F)cc3)c2=O)c1	-7	11375	1	1	-2
O=C(CCNC(=O)c1ccccc1)NCCc1ccc(Cl)cc1	-9	3849	1	38*	-1	BoNTA LC inh 1=-1;BoNT-F LC CP1=-7;Anthrax LF CP1=-1
Cc1c(N2C(=O)C(=O)C(=C(O)c3ccc(Cl)cc3)C2c2ccccc2)c(=O)n(-c2ccccc2)n1C (stereo not given)	nt	nt	nt	nt	-1
Cc1cc(C)c(S(=O)(=O)Nc2cccnc2)c(C)c1	2	22484*	2	0	-15
Cc1cc2cc(CNC(=O)COc3ccccc3)ccc2n1C	-72	2787	69*	-26	24	BoNTA LC inh 1=6;BoNT-F LC CP1=-15;Anthrax LF CP1=2
CCCCOc1cccc(C(=O)Nc2sc(C)c(C)c2C#N)c1	nt	nt	nt	nt	-9
COc1cc(=O)n(-c2ccc(F)cc2)nc1C(=O)Nc1ccc(Cl)cc1Cl	nt	nt	nt	nt	4
CCOC(=O)C1=C(C)OC(N)=C(C#N)C1c1ccccc1 (stereo not given)	3	4385	-1	0	-7
O=C(CC(=O)Nc1ccccc1F)Nc1ccccc1F	-4	4769	-4	42*	4	BoNTA LC inh 1=-2;BoNT-F LC CP1=-6;Anthrax LF CP1=-4
O=C(Cn1cnc2ccccc21)N1CCN(c2ccc(-c3cccs3)nn2)CC1	nt	nt	nt	nt	-3
CC(C)Cc1cc(C(=O)Nc2ccccc2)c2ccccc2n1	43*	3635	-1	-6	-6	BoNTA LC inh 1=-1;BoNT-F LC CP1=-4;Anthrax LF CP1=0
Nc1c(C(=O)Nc2nc3ccccc3s2)sc2nc(-c3cccs3)ccc12	30	3925	50*	28	-21	BoNTA LC inh 1=27;BoNT-F LC CP1=9;Anthrax LF CP1=16
COc1ccc(-c2cc3c(=O)n(CC(=O)N4CCCCC4)ncn3n2)cc1	5	4509	0	0	6
SMILES	BoNT-F LC inh	Bead autofluor	BoNT A protease	Anthrax LF inh2	PriA SSB inh	others
CCOC(=O)c1sc(=S)n(-c2ccc(C)cc2)c1N	-18	4173	-4	-2	-3
O=C(CN1CCN(Cc2ccccc2)CC1)NCC1COc2ccccc2O1 (stereo not given)	-3	23257*	-1	-2	-4
Cn1c(=O)[nH]c(=O)c2c1nc(Br)n2CCSc1nnnn1-c1ccccc1	-6	11588	-2	-2	-2
O=C(O)c1ccc(CNC(=O)C23CC4CC(CC(C4)C2)C3)cc1	98*	3426	10	9	-1	BoNTA LC inh 1=-2;BoNT-F LC CP1=0;Anthrax LF CP1=-6
CCOC(=O)CCCCC(=O)c1[nH]c(=O)[nH]c1CSCCO	64*	5536	8	3	-8	BoNTA LC inh 1=1;BoNT-F LC CP1=-3;Anthrax LF CP1=-5
Cc1cc(-n2ccnc(SCC(=O)c3ccc(F)cc3)c2=O)ccc1Br	nt	nt	nt	nt	-3
Fc1ccc(/C=N/N2CCCCC2)c(F)c1	3	3777	1	-1	nt
COc1ncccc1C(=O)NCC1CCCN1c1nc2ccccc2o1 (stereo not given)	nt	nt	nt	nt	8
O=C(CSc1cc(NCc2ccccc2Cl)ncn1)NCc1ccccc1Cl	nt	nt	nt	nt	-1
Cc1cccc(N(CC(=O)N2CCCCCC2)S(C)(=O)=O)c1C	36*	3213	-2	-24	-11	BoNTA LC inh 1=0;BoNT-F LC CP1=2;Anthrax LF CP1=6
CC(=O)c1sc(=S)n(-c2ccc(Cl)cc2)c1C	-10	3102	-1	1	14
CC1CCN(C(c2ccccc2)c2nnnn2C(C)(C)C)CC1 (stereo not given)	-13	4902	-1	-8	0
COc1cccc(/C=C/c2ccncc2)c1OC	31	4691	1	1	8	BoNTA LC inh 1=1;BoNT-F LC CP1=0;Anthrax LF CP1=4
CC(Cc1ccccc1)=NNC(=O)CNC(=O)COc1cccc(C)c1	nt	nt	nt	nt	-1
COc1ccc(S(=O)(=O)Nc2ccc(C(=O)Nc3nc(-c4ccccn4)cs3)cc2)cc1	nt	nt	nt	nt	95*
O=c1c2ccccc2nnn1-c1ccc(Br)cc1	41*	4468	-8	14	-4	BoNTA LC inh 1=0;BoNT-F LC CP1=0;Anthrax LF CP1=-1
CCOc1ccc(C2C(C#N)=C(N)SC(N)=C2C#N)cc1OCC	11	10159	9	8	-1
CCn1ccnc1CN1CCN(CC=C(C)C)C(CCO)C1 (stereo not given)	48*	2683	4	-1	-12	BoNTA LC inh 1=0;BoNT-F LC CP1=-4;Anthrax LF CP1=-1
Cc1cc2ncn(N=Cc3ccc([N+](=O)[O-])s3)c2cc1C	nt	nt	nt	nt	19
CCn1cc(C(=O)NCc2ccccc2Cl)cn1	40*	2098	4	2	-8	BoNTA LC inh 1=1;BoNT-F LC CP1=3;Anthrax LF CP1=1
Cc1cc(NC(=O)CSc2nnc(-c3ccncc3)n2C)n(-c2ccccc2)n1	?	7628	8	70*	-1	BoNTA LC inh 1=1;BoNT-F LC CP1=3;Anthrax LF CP1=4
COc1ccc2c(c1)c1ncn(CCN3CCCCC3)c(=O)c1n2C	2	10891	0	-6	-2
Cc1nnc(N(C(=O)c2cnccn2)c2ccccc2)s1	33	3628	0	-5	0	BoNTA LC inh 1=0;BoNT-F LC CP1=-1;Anthrax LF CP1=2
CCSc1ccccc1NC(=O)c1nnn(-c2ccccc2)c1C	nt	nt	nt	nt	-33
CCCCN1C(=O)NC(=O)C2(Cc3c(nc4c(C)cccn4c3=O)N3CCc4ccccc4C32)C1=O (stereo not given)	0	9271	-1	-8	-13
SMILES	BoNT-F LC inh	Bead autofluor	BoNT A protease	Anthrax LF inh2	PriA SSB inh	others
COc1cc(CCC(=O)O)on1	62*	3555	3	4	-8	BoNTA LC inh 1=0;BoNT-F LC CP1=-4;Anthrax LF CP1=-2
O=C(NCC(=O)N1CCCC1)c1ccc(Cl)cc1	13	2980	0	31*	-14	BoNTA LC inh 1=0;BoNT-F LC CP1=-3;Anthrax LF CP1=0
Cc1ccccc1NC1=C(C(=O)c2ccccc2)N(C)S(=O)(=O)c2ccccc21	-9	3169	-1	-3	1
Nc1nnnn1N=Cc1ccccn1	nt	nt	nt	nt	13
Oc1c(-c2cc(-c3ccco3)[nH]n2)ccc2ccccc12	-7	3492	-2	-2	33
COc1cccc(C(=O)NCCn2ccc3ccccc32)c1	3	5004	4	4	4	BoNTA LC inh 1=1;BoNT-F LC CP1=-2;Anthrax LF CP1=3
CCCCNc1nnc(SCC(=O)c2c[nH]c3ccccc23)s1	-22	5750	54*	20	-7	BoNTA LC inh 1=14;BoNT-F LC CP1=-21;Anthrax LF CP1=14
